Data reported in the supplement of paper PMC6555819.

How the values were obtained:
Experiment in all cases: PBM binding z-score (relative to random genomic background probes); higher = stronger binding; sequences stand for … in GC…GCGATTGACAGCGTAGAATGAAGG
[1] = test system: FXR:RXRa (NR concentration 270 nM, RXRa partner concentration 90 nM)
How it was run: (§1)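 Binding z-scores were set against random background probes. The data came from custom Agilent 4×180K protein-binding microarrays carrying double-stranded probes with 34-nt variable regions, incubated 1 h with ligand-free nuclear receptor dimers. Partner-specific antibodies detected binding, and scanned fluorescence was regression-normalized.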

[2] = test system: LXRa:RXRa (NR concentration 270 nM, RXRa partner concentration 90 nM)
How it was run: as §1

[3] = test system: LXRa homodimer (NR concentration 270 nM)
How it was run: as §1

[4] = test system: LXRb:RXRa (NR concentration 270 nM, RXRa partner concentration 90 nM)
How it was run: as §1

[5] = test system: LXRb homodimer (NR concentration 270 nM)
How it was run: as §1

[6] = test system: PPARa:RXRa (NR concentration 270 nM, RXRa partner concentration 90 nM)
How it was run: as §1

[7] = test system: PPARg:RXRa (NR concentration 180 nM, RXRa partner concentration 90 nM)
How it was run: as §1

[8] = test system: PPARg:RXRa 270nM:90nM, anti-RXR (NR concentration 270 nM, RXRa partner concentration 90 nM)
How it was run: as §1

[9] = test system: PPARg:RXRa 30nM:10nM, anti-RXR (NR concentration 30 nM, RXRa partner concentration 10 nM)
How it was run: as §1

[10] = test system: PPARg:RXRa 90nM:30nM, anti-RXR (NR concentration 90 nM, RXRa partner concentration 30 nM)
How it was run: as §1

[11] = test system: PPARg:RXRa DBDmut IVT, anti-RXR (DBD mutation: RXRa K156A/R161A, NR concentration 270 nM, RXRa partner concentration 90 nM)
How it was run: as §1

[12] = test system: PPARg:RXRa IVT, anti-PPARg (NR concentration 270 nM, RXRa partner concentration 90 nM)
How it was run: as §1

[13] = test system: PPARg DBDmut:RXRa IVT, anti-PPARg (DBD mutation: PPARg1 K132A/R137A, NR concentration 270 nM, RXRa partner concentration 90 nM)
How it was run: as §1

[14] = test system: PPARg DBDmut IVT, anti-PPARg (DBD mutation: PPARg1 K132A/R137A, NR concentration 270 nM)
How it was run: as §1

[15] = test system: PPARg homodimer (NR concentration 180 nM)
How it was run: as §1

[16] = test system: PXR:RXRa (NR concentration 270 nM, RXRa partner concentration 90 nM)
How it was run: as §1

[17] = test system: PXR homodimer (NR concentration 270 nM)
How it was run: as §1

[18] = test system: RARa:RXR (NR concentration 270 nM, RXRa partner concentration 90 nM)
How it was run: as §1

[19] = test system: RARa homodimer (NR concentration 270 nM)
How it was run: as §1

[20] = test system: RARb:RXRa (NR concentration 270 nM, RXRa partner concentration 90 nM)
How it was run: as §1

| Sequence | PBM binding z-score [1] | PBM binding z-score [2] | PBM binding z-score [3] | PBM binding z-score [4] | PBM binding z-score [5] | PBM binding z-score [6] | PBM binding z-score [7] | PBM binding z-score [8] | PBM binding z-score [9] | PBM binding z-score [10] | PBM binding z-score [11] | PBM binding z-score [12] | PBM binding z-score [13] | PBM binding z-score [14] | PBM binding z-score [15] | PBM binding z-score [16] | PBM binding z-score [17] | PBM binding z-score [18] | PBM binding z-score [19] | PBM binding z-score [20] |
| --- | --- | --- | --- | --- | --- | --- | --- | --- | --- | --- | --- | --- | --- | --- | --- | --- | --- | --- | --- | --- |
| CCTTGGAGGACAACAGGAGGTCAGAGCTGCCAGA | 1.03 | 2.19 | 2.44 | 1.58 | -0.284 | 2.26 | 0.731 | 0.64 | 0.153 | 0.077 | 1.07 | 1.27 | -1.18 | -0.193 | 1.41 | 1.97 | 0.462 | 2.33 | 0.276 | 2.83 |
| AGAGCGAGGGCAATGAGTTGATAGCACGGGTGGC | -0.116 | -0.109 | -0.331 | -0.283 | -0.845 | 0.406 | 0.562 | -0.152 | -0.57 | -0.736 | 0.771 | 0.253 | 0.00949 | -1.18 | -0.656 | 1.38 | 4.01 | 0.0108 | -1 | 2.13 |
| GCTTGTAGATCAAGGTTAAGAACGACTAAGCTAA | 0.0945 | 0.622 | -0.347 | 0.349 | -0.704 | 1.59 | 1.12 | 2.18 | 0.429 | 1.44 | 1.08 | 1.15 | 0.637 | -0.445 | 0.356 | 0.364 | -0.0676 | 0.827 | 0.211 | 0.716 |
| ATCTCTAGGTAAGACTCAGTTCAGTGAAGAACGC | 0.226 | 0.477 | 0.614 | 0.261 | 1.05 | 0.0408 | -0.0322 | 0.385 | 0.412 | 0.159 | 1.86 | 0.996 | 1.18 | 1.16 | 1.11 | 1.04 | 1.31 | 0.197 | 0.948 | 0.386 |
| CCTTACGGGTCACTGACAGGATATAGCATTTGGA | 5.3 | 3.68 | 0.191 | 3.28 | -0.185 | 5.22 | 4.58 | 4.24 | 1.5 | 2.88 | 3.33 | 3.54 | 1.02 | 0.966 | 2.23 | 3.03 | 0.183 | 3.85 | 1.33 | 3.95 |
| CGTCCAAAGTCATAGGAGGTCAGTGAAGACAGAT | 2.25 | 4.11 | 1.4 | 2.44 | 0.026 | 2.82 | 0.638 | 0.912 | -0.0337 | 0.296 | 0.497 | 1.53 | 0.0341 | 0.213 | 1.59 | 3.35 | 1.12 | 2.86 | 1.34 | 2.7 |
| TCGAGTAGGTAACCAATGGGGCATTCAGCTTTCT | -0.177 | 0.0243 | -0.581 | 0.362 | -0.995 | 0.488 | -0.0874 | 0.632 | 1.08 | 0.602 | 2.5 | 1.74 | -0.421 | -0.752 | -0.5 | -0.372 | -0.877 | -0.292 | -0.817 | 0.0352 |
| GCTGCTAGGTCAACTGATGGTCAGCTCAAGCTCG | 4.04 | 3.02 | 0.195 | 2.03 | 0.0529 | 3.43 | 2.32 | 2.98 | 0.574 | 1.74 | 4.88 | 3.98 | -0.00259 | -0.768 | 2.12 | 1.66 | -0.637 | 2.9 | -0.413 | 4.23 |
| CCTACTGGACCACGAAAGGTCATTGATTCAGTGA | 3.93 | 5 | 5.74 | 4.47 | 1.54 | 4.5 | 2.84 | 3.67 | 1.47 | 2.9 | 3.39 | 3.26 | 0.692 | 0.507 | 3.78 | 5.28 | 2.09 | 5.61 | 2.84 | 4.02 |
| GATTGTAGATCAAGGTTAAGAAAGACTAAGCTAA | -0.0604 | 0.349 | -0.364 | 0.458 | -0.63 | 1.72 | 1.47 | 2.51 | 0.605 | 2.28 | 1.55 | 1.67 | -0.436 | -0.166 | -0.088 | 0.443 | -0.271 | 0.732 | -0.134 | 0.406 |
| CTCGAAAGGTCGTGCTCAGGTGAGCATACCAAAC | 5.82 | 4.04 | -0.293 | 3.23 | 0.516 | 4.76 | 3.03 | 4.08 | 1.02 | 2.96 | 0.762 | 2.31 | 0.195 | 0.25 | 3.06 | 3.43 | -0.196 | 4.74 | -0.133 | 3.92 |
